TPT1 inh – Candida albicans TPT1 enzyme inhibitors, primary screen, biochemical, fluorescence polarization | inhibition, % at 5 µM | AID 1962, 2009 | recombinant caTPT1, FP RNA substrate dephosphorylation | 0.81% of 300,000 active | tRNA 2'-phosphotransferase TPT1 (Candida albicans SC5314);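 active = inhibition above the mean of all tested compounds plus 3 SD, set per screening campaign, cut at about 24% in these data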;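 note: plate controls were DMSO alone for no effect and ferristatin control at 100 nM for full effect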
ZTA counter – ZTA (EBV) inhibition in EBNA-1 counter-screen | inhibition, % at 11 µM | 0.15% of 320,000 active | AID 2234 | P03206 | ZTA-DNA binding, fluorescence polarization; in the data active = inhibition above about 33%
EBNA-1 inhibitor – EBNA-1 DNA-binding inhibitors, primary screen, biochemical, fluorescence polarization. inhibition, % at 14.8 µM. 0.34% of 300,000 active; in the data active = inhibition above about 28%
dFosB act – activators of delta FosB homodimer, primary screen, biochemical, fluorescence polarization, TAMRA-CDK5 oligo, single point; Protein FosB (Mus musculus), P13346; purified delta FosB; percent of positive-control signal above neutral wells; activation, % at 25 µM; 0.99% of 340,000 active; AID 493131, 2011;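 active = mean activation above about 17%, with every replicate also reaching it, limit read from the data, passing the limit was not always enough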
NR3A LBD binder – binders of NR3A ligand-binding domain, primary screen, biophysical, differential scanning fluorimetry, uHTS | AID 1259313, 2017 | 2.5% of 340,000 active | NR3A LBD differential scanning fluorimetry, Tm shift; 0% = protein alone, 100% = glycine-bound protein | Tm shift relative to glycine control, % at 25 µM;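 active = melting temperature shift of at least 10% of the positive control shift, at one fixed dose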
Rpn11 block – Rpn11 (PSMD14) deubiquitinase inhibitors, primary screen, biochemical, fluorescence polarization, uHTS; 26S proteasome non-ATPase regulatory subunit 14 (Homo sapiens), O00487; human 26S proteasome, Ub4-pepOG fluorescence polarization; 20S core pre-blocked with epoxomicin; inhibition, % at 20 µM; 0.59% of 360,000 active; AID 588493, 2011;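 active = inhibition at 20 µM, scaled to each plate's controls, above about 33%, limit read from the data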
Target sequence (O00487 whole entry, looked up): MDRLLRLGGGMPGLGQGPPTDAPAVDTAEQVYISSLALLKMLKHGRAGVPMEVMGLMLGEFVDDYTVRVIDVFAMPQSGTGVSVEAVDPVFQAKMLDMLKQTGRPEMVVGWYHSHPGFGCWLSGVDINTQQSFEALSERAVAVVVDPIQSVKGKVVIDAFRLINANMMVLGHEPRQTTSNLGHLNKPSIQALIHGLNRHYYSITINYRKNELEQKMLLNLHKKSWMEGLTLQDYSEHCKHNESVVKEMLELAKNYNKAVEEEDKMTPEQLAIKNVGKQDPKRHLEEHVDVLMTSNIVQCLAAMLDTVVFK
Starred values were filed as active, the others as inactive; / = no result given. Shown are actives, neighbours in structure and some others; about 4.5% of the full set was active somewhere.

SMILES | TPT1 inh | ZTA counter | EBNA-1 inhibitor | dFosB act | NR3A LBD binder | Rpn11 block
O=c1/c(=C/c2ccc(O)cc2)sc2n1CCCN=2 | -1 | 4 | -1 | 2 | 1 | -2
Cc1ccc(C(=O)C[n+]2ccc3ccccc3c2)cc1 | 1 | -6 | 3 | -4 | 0 | 0
CCCNC(=O)C1(C)CCN(C(=O)c2ccc3c(c2)CCO3)C1 (stereo not given) | / | / | / | / | / | -2
C[C@@H]1C(=O)OC[C@H]1NC(=O)OCc1ccccc1 | -1 | 4 | -6 | -2 | 0 | -2
COc1ccc(CCNC(=O)Cn2cc(C(F)(F)F)cc(Cl)c2=O)cc1OC | -3 | 9 | 2 | 2 | -2 | -4
COc1ccc(NC(=O)Nc2ccc(OCC(=O)N3CCOCC3)cc2)cc1OC | -2 | 7 | 11 | -6 | 11* | -3
Cc1ccc(S(=O)(=O)N2CCN(CC3CC4C=CC3C4)CC2)cc1 (stereo not given) | 2 | 5 | 13 | -6 | -1 | 5
Cc1ccc(C2c3c(C)nn(-c4ccc([N+](=O)[O-])cc4)c3N=C3C(=O)Nc4ccccc4N32)cc1 (stereo not given) | 3 | 4 | -8 | / | / | /
COc1ccccc1NC(=O)c1ccc(NS(=O)(=O)c2ccc(F)c(Cl)c2)cc1 | 0 | -2 | 7 | -2 | 11* | 9
Cc1cc(O)ccc1N/C=C/c1onc(C)c1[N+](=O)[O-] | 5 | -1 | 17 | -10 | 0 | 4
COc1ccncc1-c1csc(C(O)c2ccccc2)n1 (stereo not given) | / | / | / | / | / | 0
O=C(N/N=C/c1cccs1)c1cccc(S(=O)(=O)Nc2ccc(Cl)cc2)c1 | -1 | -9 | 5 | 2 | 28* | -1
Cc1nc(N2CCOCC2)[nH]c(=O)c1C(O)C(Cl)(Cl)Cl (stereo not given) | 0 | 3 | 16 | 1 | -1 | 1
N#Cc1cccc(NS(=O)(=O)c2ccc(S(=O)(=O)N3CCOCC3)cc2)c1 | / | 13 | / | -7 | 1 | 2
CC1(c2ccc3ccccc3c2)NC(=O)N(CC(=O)NCC(C)(C)N2CCOCC2)C1=O (stereo not given) | -2 | 13 | -6 | -4 | 17* | 0
O=[N+]([O-])c1ccc(/C=C/c2ccc3cccc([N+](=O)[O-])c3n2)cc1 | 2 | -1 | -10 | -1 | 23* | -1
CC1=NN(C(N)=S)C(=O)C1N=Nc1ccc(Cl)cc1Cl (stereo not given) | / | / | / | -4 | 11* | 2
COc1cc(/C=C2/C(=O)NN(c3ccc(Cl)c(Cl)c3)C2=O)cc([N+](=O)[O-])c1O | 13 | 2 | 1 | -18 | 6 | 12
O=C(N/N=C/c1c[nH]c2ccc(Br)cc12)c1ccc2c(c1)OCO2 | 1 | 10 | 8 | -8 | 31* | 4
COc1ccc(CN(C(=O)c2cc3ccccc3oc2=O)C2CCS(=O)(=O)C2)cc1OC (stereo not given) | 2 | 0 | -9 | -4 | -3 | -2
CSc1nnc2c3cc(F)ccc3n(Cc3ccccc3)c2n1 | -3 | 2 | 10 | -1 | 39* | 1
CCOc1ccc(-c2cccc(NS(=O)(=O)c3cc([N+](=O)[O-])ccc3C)c2)nn1 | -1 | 6 | -1 | -10 | 11* | -5
OCC1(CCOc2ccccc2)CCN(C2Cc3ccccc3C2)CC1 | 1 | 0 | -12 | -16 | -1 | 3
COc1cccc(CNC(=O)C2CCCN(S(=O)(=O)c3ccc4c(c3)C(C)(C)C(=O)N4C)C2)c1 (stereo not given) | -2 | -3 | -7 | -6 | 4 | -2
CCOC(=O)/C(C#N)=C1/C=CN(c2ccccc2)C=N1 | 5 | -9 | -5 | -3 | 14* | 5
O=C(C1CCCO1)N1N=C(c2ccc(Br)cc2)CC1c1ccco1 (stereo not given) | 2 | -8 | 0 | -16 | 16* | 5
COc1ccc(CCN2C(=O)C3C(C2=O)C2C=CC3C23CC3)cc1OC (stereo not given) | 3 | 6 | -6 | -5 | 1 | -4
O=C(NCc1cccc2[nH]ccc12)C1CCC(=O)N(CCc2ccc(Cl)cc2)C1 (stereo not given) | -1 | 18 | -4 | -12 | 11* | 2
